The source made the active and inactive calls.
Legend:
Albumin (Bos taurus) = Albumin (Bos taurus) (UniProt P02769); assay: bovine serum albumin binders on microarray, profiling panel, artefact control for SMM control protein annotation, biochemical, small-molecule microarray, Alexa647 label, 635/667 nm fluorescence (AID 1118); conditions: BSA-A647 binding, fluorescence 635 nm, higher = more signal;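 also: score merges 667 nm emission intensity and signal-to-noise per printed compound spot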
[1] = small-molecule microarray binders of probe aXIP, primary screen, biochemical, NeuroSMM set, 635/667 nm fluorescence (AID 1119); conditions: higher = more signal, called active from +8 up or from −8 down;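 also: probe is the protein aXip251-270 applied at 1 µg/mL to compound-printed slides; binding of probe to printed compounds measured as 667 nm fluorescence plus signal to noise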
[2] = small-molecule binders of probe aNOTCH3, primary screen, biochemical, small-molecule microarray, 635/667 nm fluorescence (AID 1120); conditions: higher = more signal;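 also: probe is a biotin-tagged antibody raised against NOTCH3 rather than NOTCH3 protein; score merges spot fluorescence near 667 nm with spot signal to noise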
[3] = small-molecule binders of probe aNOTCH2, primary screen, biochemical, small-molecule microarray, 635/667 nm fluorescence (AID 1121); conditions: higher = more signal;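 also: score merges feature fluorescence read at 667 nm with its signal to noise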
[4] = biological target: Carbonic anhydrase 2 (Homo sapiens) (UniProt P00918); assay: CAII small-molecule binders, profiling panel, biochemical, small-molecule microarray, Alexa647-labelled CAII (AID 1122); conditions: CAII-A647 binding fluorescence, higher = more signal
[5] = COS7 lysate on small-molecule microarray, probe aHis, 635 nm (AID 1123); conditions: COS7 cell lysate, fluorescence, higher = more signal;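 also: z-score combines 667nm fluorescence intensity with signal-to-noise per printed compound spot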
[6] = compound binding in COS7 lysate, probe aLAP1, primary screen, cell lysate, small-molecule microarray (AID 1124); conditions: probe aLAP1, fluorescence, higher = more signal;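 also: lysate comes from COS7 cells expressing LAP1 and is applied at 0.3 µg/mL; score merges spot fluorescence near 667 nm with signal-to-noise over triplicate slides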
Sam68 (KHDRBS1) = assay: Sam68 small-molecule binders, primary screen, biochemical, small-molecule microarray, 635 nm fluorescence (AID 1125); conditions: small-molecule microarray binding, higher = more signal;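 also: score merges 667 nm channel intensity with signal to noise over triplicate slides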
[7] = system: Chordin-like protein 2 (CHRDL2); assay: CHRDL2 small-molecule binders, primary screen, biochemical, small-molecule microarray, 635 nm fluorescence (AID 1126); conditions: small-molecule microarray binding, fluorescence 635 nm; higher = more signal;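 also: printed compound slides probed with Chrdl2 protein at 4 µg/mL for 1 h at 4 C; score merges 667 nm emission intensity with signal to noise over three replicate slides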
[8] = biological target: Concanavalin-A (Canavalia ensiformis) (UniProt P02866); assay: ConA small-molecule binders, primary screen, artefact control for SMM control protein annotation, biochemical, small-molecule microarray, Alexa647 label, 635 nm (AID 1127); conditions: ConA-A647 binding fluorescence, higher = more signal;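 also: z combines 667 nm emission intensity with signal-to-noise across three replicate slides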
Sequence of Concanavalin-A (Canavalia ensiformis) (P02866 whole entry, looked up): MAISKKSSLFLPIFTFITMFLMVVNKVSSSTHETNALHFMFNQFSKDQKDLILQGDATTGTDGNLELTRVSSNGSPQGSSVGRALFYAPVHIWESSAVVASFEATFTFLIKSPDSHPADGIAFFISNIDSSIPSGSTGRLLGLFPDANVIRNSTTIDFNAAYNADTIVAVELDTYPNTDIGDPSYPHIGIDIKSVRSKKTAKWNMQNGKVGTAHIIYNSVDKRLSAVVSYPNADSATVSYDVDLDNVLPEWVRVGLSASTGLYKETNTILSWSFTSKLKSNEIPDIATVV

Sequence of Albumin (Bos taurus) (P02769 whole entry, looked up): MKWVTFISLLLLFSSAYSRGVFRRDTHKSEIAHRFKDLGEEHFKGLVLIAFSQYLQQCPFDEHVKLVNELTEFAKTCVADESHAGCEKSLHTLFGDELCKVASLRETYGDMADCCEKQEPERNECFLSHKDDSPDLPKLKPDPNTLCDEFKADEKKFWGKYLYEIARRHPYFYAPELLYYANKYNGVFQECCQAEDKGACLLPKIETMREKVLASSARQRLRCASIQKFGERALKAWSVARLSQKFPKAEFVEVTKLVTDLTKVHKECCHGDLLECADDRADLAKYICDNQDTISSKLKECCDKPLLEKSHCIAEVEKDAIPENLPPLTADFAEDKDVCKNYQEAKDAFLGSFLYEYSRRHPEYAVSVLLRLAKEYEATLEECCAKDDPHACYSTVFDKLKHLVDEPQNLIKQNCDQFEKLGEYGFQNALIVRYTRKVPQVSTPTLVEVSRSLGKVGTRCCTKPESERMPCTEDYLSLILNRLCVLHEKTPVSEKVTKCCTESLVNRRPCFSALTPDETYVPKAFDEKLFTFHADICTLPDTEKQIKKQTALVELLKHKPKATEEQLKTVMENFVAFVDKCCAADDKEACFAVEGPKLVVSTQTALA

Row | Compound | composite z-score (Albumin (Bos taurus)) | composite Z-score [1] | composite z-score [2] | composite z-score [3] | composite z-score [4] | composite z-score [5] | composite z-score [6] | composite z-score (Sam68 (KHDRBS1)) | composite z-score [7] | composite z-score [8]
1 | O=C1OCC=C[C@H]2OC34C=CCN(Cc5ccccc5)C(=O)[C@H]3N(CCCCCCO)C(=O)[C@@H]4[C@@H]12 (stereo not given in full) | 0.4 | 0.604 (inactive) | -0.302 | -0.162 | 0.914 | 0.0976 | 1.31 | -0.398 | -0.694 | -0.159
2 | [N-]=[N+]=NCc1ccccc1C[C@@]1(C(=O)N2CCOCC2)N=C(c2ccc(OCCCO)cc2)O[C@@H]1c1ccccc1 | 0.851 | 0.879 (inactive) | 0.056 | 0.0012 | 0.617 | 2.92 | 0.491 | 1.11 | -0.577 | 1.08
3 | CC(=O)c1ccc(C(O)C2C=CC3C(=O)N(c4ccccc4)C(=O)C3N2Nc2ccc(C#N)cc2)cc1 (stereo not given) | 0.962 | 0.824 (inactive) | 0.119 | -0.0023 | 0.759 | 2.46 | -0.1 | 1.1 | -0.624 | 1.13
4 | C=C(COC)/C(=C/C[C@H](OC(=O)c1ccncc1)c1ccccc1OCCO)c1cnc2ccccc2c1 | 0.609 | 0.431 (inactive) | 0.0964 | -0.102 | 0.881 | 2.07 | 0.118 | 1.29 | 0.951 | 1.03
5 | C=CCC(OC(C)=O)[C@@H]1[C@@H](N(Cc2cc3ccccc3o2)C(=O)Cc2ccc(F)cc2)c2cc(OCCCO)ccc2N1C(=O)c1ccc2ccccc2c1 (stereo not given in full) | -0.379 | 0.749 (inactive) | -0.118 | -0.0904 | 0.31 | -0.234 | 0.0099 | -0.741 | -0.173 | -0.679
6 | COc1ccc(CCN2C(=O)[C@@]3(Cc4ccccc42)c2ccccc2C(=O)N(Cc2ccccc2OC)[C@H]3c2ccc(CO)cc2)cc1 | 0.282 | -0.0127 (inactive) | -0.177 | -0.0785 | 0.162 | 0.215 | -0.778 | -0.232 | -0.761 | -0.516
7 | CCOC(=O)C[C@H]1[C@H](OC(=O)c2ccccc2-c2ccccc2)[C@@H](NC(=O)C2CCCCC2)c2cc(OCCCO)ccc2N1C(=O)Cc1ccc(OC)cc1 | 0.0179 | -0.483 (inactive) | -0.046 | -0.122 | 0.0935 | 0.0644 | 0.0035 | -0.0019 | -0.292 | 0.0384
8 | COCCOC(=O)N1C(=O)[C@@]2(c3cc(C#CCCO)ccc31)[C@H](c1ccccc1OCCO)N1[C@H](c3ccccc3)[C@H](c3ccccc3)OC(=O)[C@H]1[C@@H]2C(=O)Nc1nc2ccccc2s1 | 0.802 | 0.048 (inactive) | 0.108 | -0.0352 | 0.729 | 2.02 | 0.967 | 1.29 | 0.0314 | 1.09
9 | CCOC(=O)C[C@H]1[C@H](OC(=O)Cc2ccc3c(c2)OCO3)[C@@H](NC(=O)Cc2ccc(OC)cc2)c2cc(OCCCO)ccc2N1C(=O)c1ccc2ccccc2n1 | 0.857 | -0.802 (inactive) | -0.0768 | -0.11 | 0.154 | 1.15 | 0.199 | 0.489 | 0.276 | -0.533
10 | C=CCC(OC(C)=O)[C@@H]1[C@@H](N(Cc2cc3ccccc3o2)C(=O)c2ccc(C)cc2)c2cc(OCCCO)ccc2N1C(=O)Cc1ccc(OC)cc1 (stereo not given in full) | -0.204 | 0.264 (inactive) | -0.176 | -0.0811 | -0.119 | 0.59 | 0.128 | 0.0262 | 0.172 | 0.217
11 | O=C1C2C=CC(C(O)c3ccc(F)cc3)N(n3cnnc3)C2C(=O)N1Cc1ccccc1 (stereo not given) | -0.224 | 0.878 (inactive) | 0.0065 | -0.14 | 0.561 | 0.747 | -0.138 | -0.256 | -0.62 | -0.129
12 | COC(=O)c1ccc([C@H](NC(=O)c2ccco2)[C@]2(C)C[C@H]2C2CCCCC2)cc1 | 0.678 | 0.0201 (inactive) | 0.0179 | -0.0391 | -0.227 | 1.43 | -0.164 | -0.552 | -1.17 | 0.208
